The source of these data is PubChem BioAssay (NCI).

Assay [1] can be described thus: NCI Yeast Anticancer Drug Screen. Data for the rad50 strain (AID 155).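 Further: 0% = growth of vehicle-only cultures of the same strain.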 The conditions noted are these: S. cerevisiae rad50 strain growth inhibition, active compounds read high. The gist of the method:
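A DNA repair-deficient yeast mutant serves as the test organism; compound-induced growth inhibition is calculated against vehicle-treated cells.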

Assay [2] in a line: NCI Yeast Anticancer Drug Screen. Data for the mec2-1 strain (AID 157). The conditions noted are these: S. cerevisiae mec2-1 strain, active compounds read high. The gist of the method:
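Each compound was tested on mec2-1 yeast, a strain altered in DNA damage repair or cell cycle control. Growth inhibition is reported relative to vehicle.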

Assay [3] is described as follows: NCI Yeast Anticancer Drug Screen. Data for the sgs1 mgt1 strain (AID 161).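 Further: 0% = growth of cultures given vehicle only.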 The conditions noted are these: S. cerevisiae sgs1 mgt1 strain, active compounds read high. The gist of the method:
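Inhibition of yeast growth, normalised to vehicle-treated controls, is reported for a strain bearing genetic alterations in DNA damage repair.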

Assay [4] in a line: NCI Yeast Anticancer Drug Screen. Data for the cln2 rad14 strain (AID 165).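 Further: 0% = growth equal to vehicle treated cultures.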 As to conditions: S. cerevisiae cln2 rad14 strain, active compounds read high. The gist of the method: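 Test compounds were added to cln2 rad14 yeast cultures; inhibition of growth was then determined by comparison with vehicle treatment.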
Assay [5] in a line: NCI Yeast Anticancer Drug Screen. Data for the bub3 strain (AID 167). As to conditions: S. cerevisiae bub3 mutant strain, active compounds read high. The gist of the method:
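Inhibition values come from growth of compound-treated mutant yeast normalised to vehicle-treated controls.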

Assay [6] is described as follows: NCI Yeast Anticancer Drug Screen. Data for the mlh1 rad18 strain (AID 175). The conditions noted are these: S. cerevisiae mlh1 rad18 strain growth inhibition, active compounds read high. The gist of the method:
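Inhibition values reflect reduced growth of mutant yeast versus vehicle-treated controls following compound exposure; the mutations affect DNA damage repair.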

Where [7] appears, read: at 5.0 µM (retest, dose inferred, filed as 0.5).
Where [8] appears, read: at 50.0 µM (retest, dose inferred, filed as 5.0).

This is part of a sample that, as a whole, favours compounds with a hit. Of some 79,000 tested, about 15% had one in any assay. Values without a mark were called inactive. The source made the active and inactive calls. No stated cut-off is given here; in the data, active means growth inhibition above about 70%; inactive means the rest.

Regarding `O=[N+]([O-])/C(Cl)=C(/C(Cl)=C(Cl)Cl)N1CCCCC1`, the growth inhibition was -3% in assay [1] (setting [7]); 16% in assay [1] (setting [8]); 28.6% in assay [1] (at 50.0 µM); 8% in assay [2] (setting [7]); 25% in assay [2] (setting [8]); 11.7% in assay [2] (at 50.0 µM). The growth inhibition was 14% in assay [3] (setting [7]); 27% in assay [3] (setting [8]); 34.1% in assay [3] (at 50.0 µM); 13% in assay [4] (setting [7]); 22% in assay [4] (setting [8]); 1.5% in assay [4] (at 50.0 µM). Also, the growth inhibition in assay [5] (setting [7]) is 22%; in assay [5] (setting [8]), 34%; in assay [5] (at 50.0 µM) it was 23.6%; in assay [6] (setting [7]), 2%; in assay [6] (setting [8]) it was 27%; in assay [6] (at 50.0 µM), 43.1%.
In the case of `COc1ccc(C(=O)C(Br)CS(=O)(=O)c2ccc(C)cc2)cc1` (configuration not stated), the growth inhibition in assay [1] (setting [7]) was 56%; in assay [1] (setting [8]) it was 99% (active); in assay [1] (at 50.0 µM), 99% (active); in assay [2] (setting [7]), 36%; in assay [2] (setting [8]), 99% (active); in assay [2] (at 50.0 µM), 99.4% (active). The growth inhibition in assay [3] (setting [7]) is 71% (active); in assay [3] (setting [8]), 99% (active); in assay [3] (at 50.0 µM) it was 99.4% (active); in assay [4] (setting [7]) it was 18%; in assay [4] (setting [8]), 98% (active); in assay [4] (at 50.0 µM), 97.8% (active). For the same compound, the growth inhibition in assay [5] (setting [7]) is 47%; in assay [5] (setting [8]) it was 98% (active); in assay [5] (at 50.0 µM) it was 99.1% (active); in assay [6] (setting [7]), 48%; in assay [6] (setting [8]), 98% (active); in assay [6] (at 50.0 µM), 99% (active).
With `O=C(CBr)c1cccc(OC(=O)c2ccccc2)c1`, the growth inhibition in assay [1] (setting [7]) is 91% (active); in assay [1] (setting [8]) it was 99% (active); in assay [1] (at 50.0 µM) it was 44.2%; in assay [2] (setting [7]) it was 91% (active); in assay [2] (setting [8]), 98% (active); in assay [2] (at 50.0 µM), 26.1%. The growth inhibition in assay [3] (setting [7]) is 100% (active); in assay [3] (setting [8]), 99% (active); in assay [3] (at 50.0 µM) it was 68%; in assay [4] (setting [7]), 88% (active); in assay [4] (setting [8]) it was 99% (active); in assay [4] (at 50.0 µM), 29.9%. Moreover, the growth inhibition in assay [5] (setting [7]) is 99% (active); in assay [5] (setting [8]) it was 99% (active); in assay [5] (at 50.0 µM), 56.2%; in assay [6] (setting [7]), 90% (active); in assay [6] (setting [8]), 99% (active); in assay [6] (at 50.0 µM) it was 16.1%.
For `COC(=O)c1nnn(-c2cccc(C(F)(F)F)c2)c1C(=O)c1ccc(Cl)c(Cl)c1`, the growth inhibition in assay [1] (setting [7]) was -3%; in assay [1] (setting [8]), 98% (active); in assay [1] (at 50.0 µM), 97.7% (active); in assay [2] (setting [7]), 8%; in assay [2] (setting [8]) it was 98% (active); in assay [2] (at 50.0 µM), 80% (active). For the same compound, the growth inhibition in assay [3] (setting [7]) is -5%; in assay [3] (setting [8]), 99% (active); in assay [3] (at 50.0 µM), 97.7% (active); in assay [4] (setting [7]), 9%; in assay [4] (setting [8]) it was 95% (active); in assay [4] (at 50.0 µM), 59.2%. For the same compound, the growth inhibition is 16% in assay [5] (setting [7]); 98% (active) in assay [5] (setting [8]); 89.4% (active) in assay [5] (at 50.0 µM); 4% in assay [6] (setting [7]); 98% (active) in assay [6] (setting [8]); 97% (active) in assay [6] (at 50.0 µM).
Regarding `Oc1c(Br)cc(Br)cc1C=Nc1ccc(Br)cc1`, the growth inhibition is 68% in assay [1] (setting [7]); 98% (active) in assay [1] (setting [8]); 80.8% (active) in assay [1] (at 50.0 µM); 55% in assay [2] (setting [7]); 99% (active) in assay [2] (setting [8]); 91.5% (active) in assay [2] (at 50.0 µM). Also, the growth inhibition is 72% (active) in assay [3] (setting [7]); 98% (active) in assay [3] (setting [8]); 89.6% (active) in assay [3] (at 50.0 µM); 44% in assay [4] (setting [7]); 99% (active) in assay [4] (setting [8]); 89.2% (active) in assay [4] (at 50.0 µM). Also, the growth inhibition is 73% (active) in assay [5] (setting [7]); 99% (active) in assay [5] (setting [8]); 89% (active) in assay [5] (at 50.0 µM); 88% (active) in assay [6] (setting [7]); 98% (active) in assay [6] (setting [8]); 87.1% (active) in assay [6] (at 50.0 µM).
For the compound `CC(=O)OCC1CC2OC2CC1C` (configuration not stated), the growth inhibition in assay [1] (setting [7]) is 1%; in assay [1] (setting [8]), 2%; in assay [1] (at 50.0 µM), 70.1% (active); in assay [2] (setting [7]), 6%; in assay [2] (setting [8]), -5%; in assay [2] (at 50.0 µM), 50.1%. Besides, the growth inhibition in assay [3] (setting [7]) is 15%; in assay [3] (setting [8]) it was 7%; in assay [3] (at 50.0 µM) it was 70.4% (active); in assay [4] (setting [7]), 34%; in assay [4] (setting [8]) it was 9%; in assay [4] (at 50.0 µM), 68.1%. The growth inhibition in assay [5] (setting [7]) was 27%; in assay [5] (setting [8]) it was 19%; in assay [5] (at 50.0 µM) it was 75% (active); in assay [6] (setting [7]), -12%; in assay [6] (setting [8]), -26%; in assay [6] (at 50.0 µM), 63%.
For `C=C1CC2(CC(C(C)C)CCC2C)OC1=O` (configuration not stated), the growth inhibition in assay [1] (setting [7]) is 14%; in assay [1] (setting [8]), 38%; in assay [1] (at 50.0 µM), 7.5%; in assay [2] (setting [7]) it was 13%; in assay [2] (setting [8]), 52%; in assay [2] (at 50.0 µM), -2.45%. Also, the growth inhibition in assay [3] (setting [7]) is 23%; in assay [3] (setting [8]), 54%; in assay [3] (at 50.0 µM), 14.7%; in assay [4] (setting [7]), 31%; in assay [4] (setting [8]), 57%; in assay [4] (at 50.0 µM), 19.6%. In addition, the growth inhibition in assay [5] (setting [7]) is 42%; in assay [5] (setting [8]), 53%; in assay [5] (at 50.0 µM), -11.8%; in assay [6] (setting [7]) it was 35%; in assay [6] (setting [8]), 64%; in assay [6] (at 50.0 µM), 2.3%.
As for `O=C1C(c2ccccc2)=[N+]([O-])c2cc([N+](=O)[O-])c(/C(Cl)=C/c3ccccc3)cc21`, the growth inhibition in assay [1] (setting [7]) was 4%; in assay [1] (setting [8]) it was 8%; in assay [1] (at 50.0 µM), 54.8%; in assay [2] (setting [7]), 5%; in assay [2] (setting [8]), 33%; in assay [2] (at 50.0 µM) it was 94.5% (active). Moreover, the growth inhibition is 6% in assay [3] (setting [7]); 16% in assay [3] (setting [8]); 71.5% (active) in assay [3] (at 50.0 µM); 11% in assay [4] (setting [7]); 9% in assay [4] (setting [8]); 39.2% in assay [4] (at 50.0 µM). Also, the growth inhibition in assay [5] (setting [7]) is 7%; in assay [5] (setting [8]), 7%; in assay [5] (at 50.0 µM), 97.9% (active); in assay [6] (setting [7]), 3%; in assay [6] (setting [8]), 3%; in assay [6] (at 50.0 µM) it was 96.2% (active).
With `CCOC(=O)C(Cc1cc(I)c(Oc2ccc(OC)cc2)c(I)c1)NC(C)=O` (configuration not stated), the growth inhibition is 36% in assay [1] (setting [7]); 92% (active) in assay [1] (setting [8]); 86.8% (active) in assay [1] (at 50.0 µM); 28% in assay [2] (setting [7]); 96% (active) in assay [2] (setting [8]); 83.2% (active) in assay [2] (at 50.0 µM). Further, the growth inhibition in assay [3] (setting [7]) is 41%; in assay [3] (setting [8]), 97% (active); in assay [3] (at 50.0 µM) it was 69%; in assay [4] (setting [7]), 23%; in assay [4] (setting [8]), 95% (active); in assay [4] (at 50.0 µM), 89.3% (active). Also, the growth inhibition in assay [5] (setting [7]) was 39%; in assay [5] (setting [8]) it was 96% (active); in assay [5] (at 50.0 µM), 87.9% (active); in assay [6] (setting [7]), 38%; in assay [6] (setting [8]) it was 95% (active); in assay [6] (at 50.0 µM) it was 87.8% (active).
